Data: PubChem BioAssay
For some of these results: Entries with a potency or affinity are not part of this list. The source made the active and inactive calls. Unless noted, no rule for the calls is given here.

Key:
[1] = antimalarial activity against Dd2 strain (AID 2302;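 active = growth inhibition above 50% at the single 2 µM test dose, taken to imply half-maximal potency below 2 µM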;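 also: 0% = DMSO untreated growth and 100% = chloroquine plus artemisinin killed control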); details: P. falciparum Dd2 in RBCs, LDH growth readout, 72 h; at 2 µM; hits give high values
[2] = HepG2 cytotoxicity, primary screen, cytotoxicity control for P. falciparum antimalarial project, cell-based, ATP luminescence (AID 2303;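 active = inhibition above 50%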;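 also: 0% = DMSO wells and 100% = digitonin-killed cells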); details: HepG2 viability, 24-48 h, at 10 µM, hits give high values
[3] = target: L-lactate dehydrogenase (Plasmodium falciparum (isolate CDC / Honduras)) (UniProt Q27743); assay: PfLDH activity inhibition – cell lysate, 3D7 strain, counter-screen for P. falciparum growth inhibition project (AID 2304);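 also: 0% = vehicle and 100% = reference inhibitor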; details: P. falciparum 3D7 crude extract, LDH APAD/NBT absorbance; at 2 µM; hits give high values
L-lactate dehydrogenase (Plasmodium falciparum (isolate CDC / Honduras)), sequence (Q27743 whole entry, looked up): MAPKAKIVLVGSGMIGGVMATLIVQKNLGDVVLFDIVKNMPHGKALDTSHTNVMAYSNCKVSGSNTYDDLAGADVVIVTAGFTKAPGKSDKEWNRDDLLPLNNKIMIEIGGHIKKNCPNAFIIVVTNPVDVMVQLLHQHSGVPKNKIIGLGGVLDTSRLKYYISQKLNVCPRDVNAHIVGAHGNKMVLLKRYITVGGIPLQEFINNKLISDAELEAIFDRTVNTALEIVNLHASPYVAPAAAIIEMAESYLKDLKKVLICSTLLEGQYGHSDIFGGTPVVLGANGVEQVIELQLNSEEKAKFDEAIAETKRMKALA

[4] = inhibition of 3D7 malaria parasite growth – strain 3D7 (AID 2306);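 also: 0% = DMSO wells and 100% = chloroquine plus artemisinin control wells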; details: P. falciparum 3D7 erythrocytic growth, LDH absorbance, 72 h; at 2 µM; hits give high values
[5] = target: Calcium-dependent protein kinase 1 (Plasmodium falciparum (isolate 3D7)) (UniProt P62344); assay: PfCDPK1 kinase inhibitors, biochemical, TCAMS library (AID 1159585; cut-off not given, nearly all actives have IC50 up to about 0.98 µM;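 also: inhibitors leave more ATP so luminescence rises with inhibition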); details: recombinant PfCDPK1, Kinase-Glo ATP depletion luminescence
Calcium-dependent protein kinase 1 (Plasmodium falciparum (isolate 3D7)), sequence (P62344 whole entry, looked up): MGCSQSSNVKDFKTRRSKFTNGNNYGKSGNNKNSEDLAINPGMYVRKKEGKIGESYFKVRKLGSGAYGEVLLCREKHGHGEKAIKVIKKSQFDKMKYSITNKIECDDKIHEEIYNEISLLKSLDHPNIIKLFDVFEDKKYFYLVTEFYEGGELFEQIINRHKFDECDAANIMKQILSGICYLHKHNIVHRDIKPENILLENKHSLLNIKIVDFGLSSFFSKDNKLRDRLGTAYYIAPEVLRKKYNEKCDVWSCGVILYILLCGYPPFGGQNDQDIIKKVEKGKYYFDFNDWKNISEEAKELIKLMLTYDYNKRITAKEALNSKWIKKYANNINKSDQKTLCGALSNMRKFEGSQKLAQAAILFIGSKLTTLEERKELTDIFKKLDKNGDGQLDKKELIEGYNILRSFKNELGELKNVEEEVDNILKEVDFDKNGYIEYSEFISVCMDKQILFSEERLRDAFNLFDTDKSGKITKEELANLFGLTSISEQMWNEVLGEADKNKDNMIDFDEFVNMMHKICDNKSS

[6] = target: Plasmodium falciparum protein kinase 6 (PK6, PF3D7_1337100) (UniProt Q8IDW1); assay: PfPK6 kinase inhibitors, biochemical, TCAMS library (AID 1159586); details: recombinant PfPK6, Kinase-Glo ATP depletion luminescence
Plasmodium falciparum protein kinase 6 (PK6, PF3D7_1337100), sequence (Q8IDW1 1-305): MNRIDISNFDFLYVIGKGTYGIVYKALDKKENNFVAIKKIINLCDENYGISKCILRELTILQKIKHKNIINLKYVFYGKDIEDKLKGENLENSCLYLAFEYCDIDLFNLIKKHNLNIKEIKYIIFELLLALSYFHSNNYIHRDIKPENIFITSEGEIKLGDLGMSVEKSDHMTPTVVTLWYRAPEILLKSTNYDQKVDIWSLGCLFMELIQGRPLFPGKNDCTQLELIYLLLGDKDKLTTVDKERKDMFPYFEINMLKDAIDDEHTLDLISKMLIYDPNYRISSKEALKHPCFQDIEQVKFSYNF

[7] = target: Protein kinase 7 (PK7), Plasmodium falciparum 3D7 (PF3D7_0213400) (UniProt Q7YTF7); assay: inhibition of Plasmodium PK7 catalytic activity – biochemical, TCAMS antimalarial set, Kinase-Glo luminescence (AID 1159587); details: recombinant PfPK7, Kinase-Glo ATP depletion luminescence
Protein kinase 7 (PK7), Plasmodium falciparum 3D7 (PF3D7_0213400), sequence (Q7YTF7 1-343): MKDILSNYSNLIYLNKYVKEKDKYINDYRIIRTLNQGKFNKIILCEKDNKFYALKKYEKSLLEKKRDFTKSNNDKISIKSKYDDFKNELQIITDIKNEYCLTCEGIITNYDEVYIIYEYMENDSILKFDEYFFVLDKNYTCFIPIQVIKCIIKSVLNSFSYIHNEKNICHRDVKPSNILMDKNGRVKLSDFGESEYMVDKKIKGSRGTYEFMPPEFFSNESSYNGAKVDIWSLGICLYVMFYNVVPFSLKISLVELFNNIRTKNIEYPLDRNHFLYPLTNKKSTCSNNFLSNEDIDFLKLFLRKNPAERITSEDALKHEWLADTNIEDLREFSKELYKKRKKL

[8] = target: Calcium-dependent protein kinase 4 (Plasmodium falciparum (isolate 3D7)) (UniProt Q8IBS5); assay: PfCDPK4 kinase inhibitors, biochemical, TCAMS library (AID 1159588; cut-off not given, nearly all actives have IC50 up to about 0.91 µM); details: recombinant PfCDPK4, Kinase-Glo ATP depletion luminescence
Calcium-dependent protein kinase 4 (Plasmodium falciparum (isolate 3D7)), sequence (Q8IBS5 whole entry, looked up): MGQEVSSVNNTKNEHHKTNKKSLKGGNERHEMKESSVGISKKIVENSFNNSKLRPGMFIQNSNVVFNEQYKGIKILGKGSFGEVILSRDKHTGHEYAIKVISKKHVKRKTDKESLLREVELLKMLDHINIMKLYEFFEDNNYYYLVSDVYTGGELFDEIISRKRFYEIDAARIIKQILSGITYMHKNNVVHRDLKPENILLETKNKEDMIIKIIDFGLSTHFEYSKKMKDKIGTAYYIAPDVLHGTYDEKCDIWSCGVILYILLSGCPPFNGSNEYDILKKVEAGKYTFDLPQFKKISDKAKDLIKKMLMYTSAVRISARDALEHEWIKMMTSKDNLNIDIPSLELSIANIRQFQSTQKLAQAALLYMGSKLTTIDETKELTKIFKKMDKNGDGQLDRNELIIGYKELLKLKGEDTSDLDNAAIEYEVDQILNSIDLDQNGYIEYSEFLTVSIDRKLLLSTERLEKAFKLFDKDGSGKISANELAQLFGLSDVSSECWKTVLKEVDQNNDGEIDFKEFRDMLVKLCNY

O=C(CCc1cccnc1)Nc1cccc(-c2ccc(-c3nc4ccc(C(F)(F)F)cc4[nH]3)cc2)c1
inactive: growth inhibition [1] -5% | inhibition [2] 38% | inhibition [3] 3% | outcome [5] | outcome [6] | outcome [7] | outcome [8]
active: growth inhibition [4] 93%

CC(=O)Nc1ccc(-c2nc3ccc(-c4nc5ccc(NC(C)=O)cc5[nH]4)cc3[nH]2)cc1
active: growth inhibition [1] 99% | growth inhibition [4] 99%
inactive: inhibition [2] -13% | inhibition [3] -2% | outcome [5] | outcome [6] | outcome [7] | outcome [8]

O=C(N[C@H]1CCN(Cc2ccc(OCCN3CCNCC3)c(Br)c2)C1)c1ccc(Cl)c(Cl)c1
active: inhibition [2] 69% | growth inhibition [4] 101%
inactive: growth inhibition [1] 36% | inhibition [3] 5% | outcome [5] | outcome [6] | outcome [7] | outcome [8]

CCc1c(CCNCCCCCCNCc2ccc3c(c2CC)OCO3)ccc(OC)c1OC
active: growth inhibition [4] 100%
inactive: growth inhibition [1] 19% | inhibition [2] 38% | inhibition [3] 6% | outcome [5] | outcome [6] | outcome [7] | outcome [8]

COc1cc(NC(=O)/C=C/c2cc(F)cc(F)c2F)cc(OCCN2CCN(CCN3CCOCC3)CC2)c1
active: growth inhibition [1] 94% | growth inhibition [4] 102%
inactive: inhibition [2] 21% | inhibition [3] 0% | outcome [5] | outcome [6] | outcome [7] | outcome [8]

CC(=NNC(=S)NC(C)(C)C)c1ccccn1
inactive: inhibition [3] -3% | outcome [5] | outcome [6] | outcome [7] | outcome [8]
active: growth inhibition [1] 100% | inhibition [2] 63% | growth inhibition [4] 99%

COc1cccc(Nc2nc(Nc3cccc(C#N)c3)cc(-c3ccncc3)n2)c1
active: growth inhibition [4] 100%
inactive: growth inhibition [1] 46% | inhibition [2] 28% | inhibition [3] 1% | outcome [5] | outcome [6] | outcome [7] | outcome [8]

CSc1ccc(CN2CCC(NC(=O)c3ccc(-c4cccc(C(F)(F)F)c4)s3)CC2)cc1
inactive: growth inhibition [1] 9% | inhibition [3] -2% | outcome [5] | outcome [6] | outcome [7] | outcome [8]
active: inhibition [2] 68% | growth inhibition [4] 90%

CCN(CC)c1ccc2nc(N)nc(N)c2c1Cl
active: inhibition [2] 62% | growth inhibition [4] 92%
inactive: growth inhibition [1] 1% | inhibition [3] -5% | outcome [5] | outcome [6] | outcome [7] | outcome [8]

COc1ccc(NC(=O)Nc2cc(C)nc3cccnc23)cc1Cn1ccnc1
active: growth inhibition [4] 100%
inactive: growth inhibition [1] 41% | inhibition [2] 12% | inhibition [3] -3% | outcome [5] | outcome [6] | outcome [7] | outcome [8]

O=C(CSc1nccn1Cc1ccco1)Nc1cc(C(F)(F)F)ccc1Cl
inactive: inhibition [2] 9% | inhibition [3] -4% | outcome [5] | outcome [6] | outcome [7] | outcome [8]
active: growth inhibition [1] 66% | growth inhibition [4] 91%

CCc1ccccc1N1CCN(CCCC(=O)c2ccc(NC(=O)c3cc(Cl)cc(Cl)c3)cc2)CC1
inactive: growth inhibition [1] 46% | inhibition [2] 16% | inhibition [3] 1% | outcome [5] | outcome [6] | outcome [7] | outcome [8]
active: growth inhibition [4] 99%

COc1ccc(OCC(O)CN(Cc2ccccc2OC)C(=O)Nc2ccc(Br)cc2)cc1 (stereo not given)
active: growth inhibition [4] 97%
inactive: growth inhibition [1] 2% | inhibition [2] 8% | inhibition [3] 0% | outcome [5] | outcome [6] | outcome [7] | outcome [8]

Fc1ccc2nc(-c3ccc(-c4ccc(CNCc5cnn(-c6ccccc6)n5)cc4)cc3)[nH]c2c1
active: growth inhibition [4] 98%
inactive: growth inhibition [1] 47% | inhibition [2] 41% | inhibition [3] 1% | outcome [5] | outcome [6] | outcome [7] | outcome [8]

c1cc(-c2ccc(CNCc3ccsc3)cc2)cc(-c2nc3ccccc3[nH]2)c1
active: growth inhibition [1] 82% | growth inhibition [4] 101%
inactive: inhibition [2] 46% | inhibition [3] 2% | outcome [5] | outcome [6] | outcome [7] | outcome [8]

CC(CNC1CCN(CCn2c(=O)ccc3ccc(F)cc32)CC1)c1ccccc1 (stereo not given)
active: growth inhibition [4] 85%
inactive: growth inhibition [1] 4% | inhibition [2] -12% | inhibition [3] -1% | outcome [5] | outcome [6] | outcome [7] | outcome [8]

O=C(Nc1ccc(OC2CCN(Cc3ccsc3)C2)c(Cl)c1)c1cccs1 (stereo not given)
active: growth inhibition [1] 87% | growth inhibition [4] 91%
inactive: inhibition [2] -1% | inhibition [3] -5% | outcome [5] | outcome [6] | outcome [7] | outcome [8]

NC(CC1CC(=O)N1CC(=O)O)C(=O)O (stereo not given)
inactive: growth inhibition [1] -3% | inhibition [3] -5% | outcome [5] | outcome [6] | outcome [7] | outcome [8]
active: inhibition [2] 56% | growth inhibition [4] 95%

COc1ccc(CNC2CCN(C)CC2)cc1-c1ccc(S(=O)(=O)NC2CCC2)c(F)c1
active: growth inhibition [1] 97% | inhibition [2] 96% | growth inhibition [4] 101%
inactive: inhibition [3] 7% | outcome [5] | outcome [6] | outcome [7] | outcome [8]

Cc1cc(-c2ccc(S(=O)(=O)Nc3cc4c(cc3OC(C)C)CCN(C)CC4)cc2)ccc1Cl
active: growth inhibition [4] 90%
inactive: growth inhibition [1] 19% | inhibition [2] 33% | inhibition [3] -1% | outcome [5] | outcome [6] | outcome [7] | outcome [8]
